Assay results: PubChem BioAssay (Tox21)
Records with an inconclusive call do not appear. Calls of active or inactive are those of the source. Unless noted, calls come from the whole dose curve.

Assays:
[1] = Nuclear factor erythroid 2-related factor 2/antioxidant responsive element (Nrf2/ARE) small molecule agonists: qHTS cell viability counter screen in human keratinocytes (AID 1919968; active = well fitted curve in the direction sought with a large enough effect in the repeat runs; an effect the other way counts as inactive or inconclusive; note: nearly all actives have a fitted effect of over 55% in size; note: potency is the fitted concentration of half-maximal effect)
Outline: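 HaCaT ARE reporter line, 1,500 cells/well; 5 h settle, 37 C/5% CO2; cpd in DMSO pinned; 23 h exposure; CellTiter-Fluor, 1 h; fluorescence.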

[2] = Nuclear factor erythroid 2-related factor 2/antioxidant responsive element (Nrf2/ARE) small molecule agonists: luciferase reporter gene qHTS assay in human keratinocytes (AID 1919969); note: nearly all actives have a fitted effect of over 35% in size
[3] = biological target: Gonadotropin-releasing hormone receptor (Homo sapiens) (UniProt P30968); test: Human gonadotropin-releasing hormone receptor (GnRHR) small molecule agonists, calcium flux assay in GnRHR-HEK293 cells (AID 1920063); note: nearly all actives have a fitted effect of over 35% in size
Outline: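 GnRHR-HEK293, 1500 cells/well, 18 h 37 C/5% CO2; Ca dye 1 h 37 C; cpd pinned (DMSO), agonist mode; kinetic FL 480/540, 3 min, 1 s reads; 15 conc, n=3.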

[4] = biological target: KiSS-1 receptor (Homo sapiens) (UniProt Q969F8); test: Human kisspeptin (KISS1R) small molecule agonists, calcium flux assay in KISS1R-HEK293 cells (AID 1920064; active = well fitted curve in the direction sought with a large enough effect in the repeat runs; an effect the other way counts as inactive or inconclusive)
Outline: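 Stable human KISS1R HEK293 line; 18 h plating, 37 C/5% CO2; calcium dye 1 h 37 C; compound pin transfer; kinetic fluorescence Ex/Em 480/540, 3 min.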

[5] = G protein-coupled receptor (GPCR) small molecule agonists, calcium flux assay: HEK293 wild type cell line counter screen (AID 1920065)
Outline: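 Kinetic fluorescence at Ex/Em 480/540, recorded every second over 3 min, served as the read-out after compound addition. Each compound was tested at 15 concentrations in triplicate on cells pre-loaded with calcium dye for 1 h.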

[6] = p53 small molecule agonists, cell-based qHTS assay with human liver microsomes (AID 1963577);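 note: p53 response element beta-lactamase reporter cells with liver microsomes plus NADPH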
Outline: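 HLM-supplemented p53RE-bla reporter assay: 16 h compound exposure at 37 C, microsomes and NADPH each 0.5 mg/mL final, read by fluorescence intensity.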

[7] = p53 small molecule agonists, cell-based qHTS assay with rat liver microsomes (AID 1963578)
Outline: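 Quantitative HTS of the Tox21 10K library: p53RE-bla cells, rat liver microsomes plus NADPH at 0.5 mg/mL final each, 16 h at 37 C, beta-lactamase fluorescence detection.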

[8] = p53 small molecule agonists, cell-based qHTS assay with human liver microsomes: qHTS cell viability counter screen (AID 1963579); note: nearly all actives have a fitted effect of over 45% in size
Outline: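 Viability of p53RE-bla cells is measured as CellTiter-Glo luminescence following a 16 h, 37 C incubation with compound, liver microsomes from human donors and NADPH.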

[9] = p53 small molecule agonists, cell-based qHTS assay with rat liver microsomes: qHTS cell viability counter screen (AID 1963580); note: nearly all actives have a fitted effect of over 45% in size
Outline: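 Viability is assessed in parallel with the p53 reporter read: HCT-116 p53RE-bla cells receive compounds plus rat microsomes and NADPH (0.5 mg/mL final apiece), incubate 16 h at 37 C, and then CellTiter-Glo luminescence is recorded.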

[10] = biological target: 5-hydroxytryptamine receptor 2A (Homo sapiens) (UniProt P28223); test: 5-hydroxytryptamine receptor 2A (HTR2A) small molecule antagonists, cell-based qHTS assay (AID 1963586); note: nearly all actives have a fitted effect of over 45% in size; note: potency is the fitted concentration of half-maximal effect
Outline: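 Antagonist-mode intracellular calcium assay: DOI (4 nM) added after 5 min compound pre-incubation at room temperature to dye-loaded HTR2A-CHO cells. Fluorescence followed for 3 min, sampled every second.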

[11] = biological target: 5-hydroxytryptamine receptor 2A (Homo sapiens) (UniProt P28223); test: 5-hydroxytryptamine receptor 2A (HTR2A) small molecule agonists, cell-based qHTS assay (AID 1963587); note: nearly all actives have a fitted effect of over 30% in size
Outline: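 CHO cells stably expressing human HTR2A, plated 18 h, loaded with calcium dye 1 h at 37 C. Agonist mode: compounds added and intracellular calcium fluorescence recorded kinetically for 2 min at 1 sec intervals.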

[12] = biological target: Muscarinic acetylcholine receptor M1 (Homo sapiens) (UniProt P11229); test: Cholinergic receptor muscarinic 1 (CHRM1) small molecule antagonists, cell-based qHTS assay (AID 1963588); note: nearly all actives have a fitted effect of over 40% in size; note: potency is the fitted concentration of half-maximal effect
Outline: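 CHRM1-CHO calcium-flux assay, antagonist mode. Cells were seeded 18 h, dye-loaded 1 h at 37 C and given compound for 5 min at RT, then acetylcholine was added at 50nM. FDSS fluorescence was read 3 min; 15 concentrations, three runs.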

[13] = biological target: Muscarinic acetylcholine receptor M1 (Homo sapiens) (UniProt P11229); test: Cholinergic receptor muscarinic 1 (CHRM1) small molecule agonists, cell-based qHTS assay (AID 1963589); note: nearly all actives have a fitted effect of over 35% in size
Outline: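 Human M1 in stable CHO line; 18 h plating, 1 h dye load 37 C; cpd added (agonist mode); Ca2+ fluorescence kinetic read, 1 s intervals; 15 conc, 3 runs.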

[14] = biological target: D(2) dopamine receptor (Homo sapiens) (UniProt P14416); test: Dopamine D2 receptor (DRD2) small molecule agonists, cell-based qHTS assay (AID 1963594); note: nearly all actives have a fitted effect of over 35% in size
Outline: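 HEK293 cells stably expressing human DRD2, pre-treated with PDE inhibitor Ro20-1724 (0.1 mM final) and compound 10 min at room temperature, then stimulated with NKH477 (200nM […]) for 30 min. cAMP read by HTRF (665/620 nm).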

[15] = biological target: D(2) dopamine receptor (Homo sapiens) (UniProt P14416); test: Dopamine D2 receptor (DRD2) small molecule antagonists, cell-based qHTS assay (AID 1963595; active = well fitted inhibition curve with a large enough effect in the signal ratio in the repeat runs, with a control signal flat; the % refers to the signal ratio)
Outline: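 DRD2-HEK293; 0.1 mM Ro20-1724; cpd 10 min RT; NKH477 200 nM + quinpirole 12 nM, 30 min RT; HTRF cAMP (cAMP-d2/anti-cAMP cryptate), 665/620 nm ratio after 1 h.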

[16] = cAMP Responsive Elements (CRE) small molecule agonists, cell-based qHTS assay (AID 1963590)
Outline: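 HEK 293T CRE-bla, 2,000 cells/well, 18 h preincubation 37 C/5% CO2; cpds (DMSO) pinned, 3 h; LiveBLAzer B/G FRET substrate, 2 h RT.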

[17] = biological target: Beta-2 adrenergic receptor (Homo sapiens) (UniProt P07550); test: Adrenergic beta2 receptor (ADRB2) small molecule antagonists, cell-based qHTS assay (AID 1963592); note: series mostly up to about 92 µM; nearly all actives have a fitted effect of over 50% in size
Outline: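 Cells (CHO, stable ADRB2 overexpression) incubated 18-20hr at 37C; compounds added from DMSO; agonist mix (1nM isoproterenol, 100uM IBMX, 25uM Ro-20-1724) added; 0.5hr RT; d2-cAMP and anti-cAMP-cryptate added; 1hr RT; 665/615 nm read.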

[18] = biological target: Beta-2 adrenergic receptor (Homo sapiens) (UniProt P07550); test: Adrenergic beta2 receptor (ADRB2) small molecule agonists, cell-based qHTS assay (AID 1963593);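 note: CHO cells stably overexpressing human ADRB2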
Outline: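 CHO cells stably over-expressing ADRB2 were plated overnight at 37C, then dosed with compounds plus a stimulation mix containing 100uM IBMX and 25uM Ro-20-1724 for 0.5hr at room temperature. cAMP was measured by HTRF competition, 1hr.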

[19] = cAMP Responsive Elements (CRE) small molecule antagonists, cell-based qHTS assay (AID 1963591; active = well fitted inhibition curve with a large enough effect in the signal ratio in the repeat runs, not every such curve was filed as active; the % refers to the signal ratio)
Outline: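 Beta-lactamase reporter read by FRET substrate (LiveBLAzer B/G) after 2 h at room temperature. CRE-bla HEK293T cells had received compound plus 0.25 uM (final) NKH477 for 3 h at 37 °C.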

[20] = p53 small molecule agonists, cell-based qHTS assay (AID 1963582; active = well fitted activation curve with a large enough effect in the signal ratio in the repeat runs, not every such curve was filed as active; the % refers to the signal ratio; note: potency is the fitted concentration of half-maximal effect)
Outline: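 Reporter line: p53RE-bla. Pre-incubation 5 h, 37 C, 5% CO2; compound (DMSO, pin tool) 16 h, 37 C; B/G FRET substrate 2 h RT; fluorescence intensity read.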

Measured: Potency

Sequence of D(2) dopamine receptor (Homo sapiens) (P14416 whole entry, looked up): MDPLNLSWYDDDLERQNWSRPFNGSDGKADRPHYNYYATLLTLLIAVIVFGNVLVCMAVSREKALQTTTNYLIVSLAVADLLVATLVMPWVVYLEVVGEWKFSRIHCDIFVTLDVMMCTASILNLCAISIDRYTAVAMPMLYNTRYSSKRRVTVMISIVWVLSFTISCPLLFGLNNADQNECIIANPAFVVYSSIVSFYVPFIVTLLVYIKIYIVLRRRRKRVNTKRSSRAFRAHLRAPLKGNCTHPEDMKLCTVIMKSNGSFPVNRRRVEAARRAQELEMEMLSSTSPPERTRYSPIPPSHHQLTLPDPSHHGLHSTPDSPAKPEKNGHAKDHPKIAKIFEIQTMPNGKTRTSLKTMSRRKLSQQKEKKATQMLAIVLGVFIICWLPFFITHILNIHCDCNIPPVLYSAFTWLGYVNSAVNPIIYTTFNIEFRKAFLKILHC
Sequence of 5-hydroxytryptamine receptor 2A (Homo sapiens) (P28223 whole entry, looked up): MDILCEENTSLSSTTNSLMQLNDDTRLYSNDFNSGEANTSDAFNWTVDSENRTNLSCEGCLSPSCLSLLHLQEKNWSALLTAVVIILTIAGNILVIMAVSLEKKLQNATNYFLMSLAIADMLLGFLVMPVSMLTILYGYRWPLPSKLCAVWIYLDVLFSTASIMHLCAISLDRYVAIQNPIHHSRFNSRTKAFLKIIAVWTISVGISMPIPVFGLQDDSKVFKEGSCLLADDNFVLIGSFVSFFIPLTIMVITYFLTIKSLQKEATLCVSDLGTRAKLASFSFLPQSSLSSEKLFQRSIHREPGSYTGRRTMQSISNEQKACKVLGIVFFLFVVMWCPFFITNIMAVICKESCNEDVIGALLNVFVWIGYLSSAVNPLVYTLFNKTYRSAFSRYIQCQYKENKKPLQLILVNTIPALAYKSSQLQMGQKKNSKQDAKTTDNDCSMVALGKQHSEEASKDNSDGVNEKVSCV
Sequence of Muscarinic acetylcholine receptor M1 (Homo sapiens) (P11229 whole entry, looked up): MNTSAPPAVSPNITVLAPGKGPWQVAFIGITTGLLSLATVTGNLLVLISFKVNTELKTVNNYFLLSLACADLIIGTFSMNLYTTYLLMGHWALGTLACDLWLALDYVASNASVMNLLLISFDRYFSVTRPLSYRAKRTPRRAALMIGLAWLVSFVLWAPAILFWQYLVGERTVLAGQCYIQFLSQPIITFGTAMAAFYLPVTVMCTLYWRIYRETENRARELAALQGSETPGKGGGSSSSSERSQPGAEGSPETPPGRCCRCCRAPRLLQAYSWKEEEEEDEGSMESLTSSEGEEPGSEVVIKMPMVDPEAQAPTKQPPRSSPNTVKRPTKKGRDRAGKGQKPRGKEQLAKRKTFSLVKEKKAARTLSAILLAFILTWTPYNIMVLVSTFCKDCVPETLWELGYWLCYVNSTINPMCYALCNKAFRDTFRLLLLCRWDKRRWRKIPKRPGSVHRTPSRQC
Sequence of KiSS-1 receptor (Homo sapiens) (Q969F8 whole entry, looked up): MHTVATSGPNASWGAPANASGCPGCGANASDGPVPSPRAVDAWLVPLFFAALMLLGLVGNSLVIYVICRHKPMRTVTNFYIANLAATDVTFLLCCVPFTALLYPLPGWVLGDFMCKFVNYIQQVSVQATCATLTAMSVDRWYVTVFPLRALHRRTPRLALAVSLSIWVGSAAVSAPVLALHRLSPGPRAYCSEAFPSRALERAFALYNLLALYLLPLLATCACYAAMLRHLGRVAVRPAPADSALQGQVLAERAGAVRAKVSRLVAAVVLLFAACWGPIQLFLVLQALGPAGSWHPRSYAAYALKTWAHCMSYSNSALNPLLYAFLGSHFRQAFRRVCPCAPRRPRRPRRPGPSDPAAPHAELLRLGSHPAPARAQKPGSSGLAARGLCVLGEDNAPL
Sequence of Gonadotropin-releasing hormone receptor (Homo sapiens) (P30968 whole entry, looked up): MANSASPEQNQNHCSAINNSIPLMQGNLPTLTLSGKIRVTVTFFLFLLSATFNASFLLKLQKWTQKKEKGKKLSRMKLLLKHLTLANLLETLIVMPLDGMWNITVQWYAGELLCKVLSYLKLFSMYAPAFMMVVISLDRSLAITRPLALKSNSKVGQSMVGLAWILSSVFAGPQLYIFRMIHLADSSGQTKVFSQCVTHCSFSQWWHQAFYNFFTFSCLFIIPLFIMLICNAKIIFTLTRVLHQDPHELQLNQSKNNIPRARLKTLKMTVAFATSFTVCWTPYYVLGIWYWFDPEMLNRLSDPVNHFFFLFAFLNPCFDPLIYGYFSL
Sequence of Beta-2 adrenergic receptor (Homo sapiens) (P07550 whole entry, looked up): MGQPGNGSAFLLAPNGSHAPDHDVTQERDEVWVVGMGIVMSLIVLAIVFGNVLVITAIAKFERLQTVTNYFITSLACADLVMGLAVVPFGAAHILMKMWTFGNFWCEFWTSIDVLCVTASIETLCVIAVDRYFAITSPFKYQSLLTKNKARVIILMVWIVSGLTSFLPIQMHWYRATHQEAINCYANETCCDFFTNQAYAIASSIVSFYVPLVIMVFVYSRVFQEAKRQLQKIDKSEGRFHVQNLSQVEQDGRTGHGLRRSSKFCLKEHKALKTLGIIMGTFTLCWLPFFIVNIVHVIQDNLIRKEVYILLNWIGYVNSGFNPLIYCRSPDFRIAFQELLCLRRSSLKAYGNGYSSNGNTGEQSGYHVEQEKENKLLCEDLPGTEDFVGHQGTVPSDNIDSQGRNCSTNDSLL

CCc1nn(C2CCCCC2)c2cc(C3(C#N)CCC(C(=O)O)CC3)ccc12 (configuration not stated)
not listed: [16] | [17] | [18] | [19] | [20]
inactive: all other assays above

Oc1ccc(Oc2ccccc2)cc1
not listed: [15] | [19] | [20]
inactive: all other assays above

FC(F)(F)C(F)(F)C(F)(F)C(F)(F)CCI
not listed: [15] | [20]
inactive: all other assays above

Cc1occc(=O)c1OC(=O)C(C)C
not listed: [15] | [18] | [20]
inactive: all other assays above

Cc1c(Cl)cccc1Nc1ccccc1C(=O)O
active: [10] 16.3 µM | [12] 4.6 µM
not listed: [16] | [19] | [20]
inactive: all other assays above

Nc1c(N=Nc2ccc(-c3ccc(N=Nc4cc(S(=O)(=O)O)c5ccccc5c4N)cc3)cc2)cc(S(=O)(=O)O)c2ccccc12
active: [1] 30.6 µM
not listed: [11] | [14] | [15] | [17] | [18] | [20]
inactive: all other assays above

Nc1nc(CC(=O)O)cs1
not listed: [16] | [18] | [19] | [20]
inactive: all other assays above

Nc1ccn([C@@H]2O[C@H](CO)[C@@H](O)C2(F)F)c(=O)n1
active: [20] 0.199 µM
not listed: [10] | [11] | [12] | [13] | [14] | [16] | [17] | [18]
inactive: all other assays above

Nc1ncnc2c1ncn2[C@H]1CC[C@@H](CO)O1
not listed: [18] | [19] | [20]
inactive: all other assays above

NC(=O)COCCN1CCN(C(c2ccccc2)c2ccc(Cl)cc2)CC1 (configuration not stated)
not listed: [14] | [18] | [20]
inactive: all other assays above

CC(=O)O[C@@H]1CC2CCC1(C)C2(C)C (some centres not stated)
not listed: [20]
inactive: all other assays above

COc1ccc(C(=O)N2CCN(CC(=O)N3CCOCC3)CC2)cc1
not listed: [10] | [11]
inactive: all other assays above

CCCCCCCCCCCCCCCC/C=C/C1CC(=O)OC1=O (configuration not stated)
not listed: [12] | [17] | [18] | [20]
inactive: all other assays above

CN1CN(C)CN(C)C1
not listed: [20]
inactive: all other assays above
